# Experimental data published in PubChem BioAssay AID845 (Columbia University Molecular Screening Center, 2007).
# Hit rate of the full screen: of about 94,000 compounds, about 390 (0.41%) were called active. The sample as a whole holds a higher share of actives than the screen did. Unmarked numbers belong to inactive results.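 The calls were made as follows: active = cell count reduction more than 3 SD above the screen-wide mean (cut at about 70% in these data); inactive = the rest.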
# Experiment: cytotoxicity in IL-1B stimulated HUVEC, primary screen, cytotoxicity control for IL-1B NFkB translocation project, imaging, Hoechst nuclear count, IL-1B stimulus (AID 845);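 also: normalized per plate to untreated control cells as the no-loss baseline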
# Settings: HUVEC cell count loss, at 2 µM, stronger effect = higher value
row,SMILES,cell count reduction
1,CC(Oc1ccc(Cl)cc1)c1ccnn1S(C)(=O)=O (stereo not given),7.5%
2,COc1ccc(S(=O)(=O)Nc2ccc3c(c2)OCO3)cc1Cl,81.3% (active)
3,O=C(CN1CCCCCC1)Nc1ccc(Br)cc1Br,6.4%
4,O=C(CN1CCCCCC1)N1c2ccccc2Sc2ccc(C(F)(F)F)cc21,-33.3%
5,Cc1ccc(NC(=S)N/N=C2/CCCc3c(C)cc(C)cc32)cc1,-6.1%
6,COc1ccc2c(c1OC)C(=O)c1ccccc1C2=O,-3.8%
7,CCCNC(=O)N1CCN(C(=O)NCCC)CC1,4.6%
8,CN1CCN(S(=O)(=O)c2ccc(N3CCN(S(=O)(=O)c4cccs4)CC3)nc2)CC1,-0.9%
9,C=C(C)C(=O)Nc1cccc(C(C)=O)c1,1.7%
10,N#CC1=C(SCc2ccc(C#N)cc2)N=C(N)C(c2nc(-c3ccccc3)cs2)C12CCCCC2 (stereo not given),25.2%
11,O=c1ccn(Cc2ccccc2Cl)cc1,-6.2%
12,O=c1[nH]c(SCc2ccccc2)nnc1-c1ccccc1,-19.8%
13,CC(C(=O)Nc1ccccc1-c1ccccc1)N1CCOCC1 (stereo not given),91.2% (active)
14,Cc1ccc(NC(=S)NC(=O)c2ccc(-c3ccccc3)cc2)cc1,-7.3%
15,COc1c(Cl)cc(C(=O)Nc2ccc(Cl)cn2)cc1Cl,-4.5%
16,N=c1oc2ccccc2cc1C(=O)N/N=C/c1ccccc1,23.4%
17,O=C(/C=C/Nc1ccccc1OC(F)(F)F)C(F)(F)F,-22.1%
18,COc1ccc(C)cc1NC(=O)CCS(=O)(=O)c1cccc2nonc12,0.3%
19,Cc1ccc(-n2cc3ccc([N+](=O)[O-])cc3n2)cc1,-52.5%
20,CCN(CC)C(=O)CSc1nnc(CNc2ccc(F)cc2)n1Cc1ccco1,-17.8%

row,SMILES,cell count reduction
1,CCc1cccc(C)c1N(C(=O)Cn1c(CO)nc2ccccc21)C(C)COC (stereo not given),-7.6%
2,Cc1cc(OC(=O)c2c(Cl)cccc2Cl)nc(C)n1,31.7%
3,CC1(C)N=C(c2ccccn2)C(C)(C)N1O,10.6%
4,O=C(CNS(=O)(=O)c1ccc(Br)s1)N1CCN(C(=O)c2ccco2)CC1,15.9%
5,Cc1oc2nc(SCC(=O)Nc3ccc(S(N)(=O)=O)cc3)nc(NC(=O)c3ccccc3)c2c1C,13.5%
6,O=C(CNC(=O)Cc1ccccc1)NCC(=O)OCC(=O)c1ccccc1Cl,-68.8%
7,CCN(CC)S(=O)(=O)c1ccc(N2CCOCC2)c(C(=O)O)c1,5.3%
8,CNS(=O)(=O)c1cnccc1N1CCN(c2cccc(C)c2)CC1,-0.7%
9,Cc1ccc(OCC(=O)N2CCN(C(=O)c3cccnc3)CC2)cc1,-38.8%
10,CC/C(O)=N\S(=O)(=O)c1ccc(N=NN(C)C)cc1,-5.3%
11,Cc1cccc(CCNS(=O)(=O)c2ccc(S(=O)(=O)NC3CCCC3)cc2)c1,-6.4%
12,CCOC(=O)COc1cc(OCC(=O)OCC)c2c(=O)cc(-c3ccccc3)oc2c1,7.8%
13,C=C(C)c1cccc(C(C)(C)NC(=O)N2CCN(c3ncccn3)CC2)c1,22.8%
14,Cc1nc(SCC(=O)c2ccccc2)c([N+](=O)[O-])[nH]1,-10.8%
15,O=c1c2ccccc2nc2n1C(CSc1ccc(F)cc1)CN2 (stereo not given),-9.2%
16,CN(C(=O)CSc1nc(C2CC2)nc2ccccc12)c1nc(-c2ccccc2)cs1,0.9%
17,CC1CCCCN1S(=O)(=O)c1ccc(C(=O)Nc2nnc(-c3cccs3)o2)cc1 (stereo not given),-4.4%
18,COc1cccc(NC(=O)c2nn(C34CC5CC(CC(C5)C3)C4)cc2[N+](=O)[O-])c1,-1.4%
19,O=C(Nc1ccccc1Cl)O/N=C(/c1ccccc1)c1ccccn1,-21.6%
20,CSc1ccc(C#N)cc1NC(=O)c1ccc(Cl)cc1,-20.7%

row,SMILES,cell count reduction
1,O=C(NC(C(=O)NCCN1CCOCC1)C12CC3CC(CC(C3)C1)C2)C1CCCCC1 (stereo not given),0%
2,NC(=O)CSc1oc(-c2cccs2)nc1S(=O)(=O)c1ccccc1,72.9% (active)
3,O=C1/C(=C\Nc2ccccc2)CCN1c1ncccn1,-32.2%
4,COc1cc(/C=N/NC(=O)Nc2ccccc2)ccc1OCCOc1ccccc1C,70% (active)
5,CCCCOC(=O)Nc1sc2nc(C)cc(C)c2c1-n1cccc1,-2.8%
6,Cc1ccc(OCCCC(=O)Nc2ccc(N3CCOCC3)cc2)cc1,10.3%
7,COCCCNC(NC(=O)c1ccc(C)cc1)C(Cl)(Cl)Cl (stereo not given),-35.5%
8,CC(Sc1nncn1C)C(=O)Nc1ccccc1-c1ccccc1 (stereo not given),35.5%
9,Cc1cc(=O)n2nc(N3CCCC(C(=O)N4CCN(C)CC4)C3)sc2n1 (stereo not given),85.7% (active)
10,CC(=O)c1cnn(-c2cc(Oc3ccc(F)cc3)ncn2)c1C,-1.7%
11,N#Cc1c(C(F)(F)F)cc(-c2ccccc2)nc1SCC(=O)N1CCOCC1,11.3%
12,O=C(Cc1ccc(S(=O)(=O)N2CCOCC2)s1)NCCC(c1ccccc1)c1ccccc1,2.4%
13,C/C=C/C(=O)Nc1nnc(C(C)C)s1,7.2%
14,CC12CCC(C(=O)N3CCN(c4ncccn4)CC3)(c3nc4ccccc4nc31)C2(C)C (stereo not given),82.1% (active)
15,O=C(NNC(=O)c1cccnc1)Nc1ccccc1,19.6%
16,CCCC(=O)Nc1nc2ccc(NC(=O)c3cccnc3)cc2s1,-12.3%
17,Cc1nc(SCC(=O)N2CCc3ccccc3C2)c2c(C)c(C)sc2n1,-25.7%
18,COC(=O)c1cc(NC(=O)CC2C(=O)NCCN2C(=O)c2ccc(F)cc2)cc(C(=O)OC)c1 (stereo not given),-3.7%
19,CCCOC(=O)C1=C(C)NC2=C(C(=O)C(C(=O)OC)C(C)C2)C1c1ccc(N(C)C)cc1 (stereo not given),-20.9%
20,CC(=O)c1nn(-c2cccc(Br)c2)cc1C(=O)c1cccc2ccccc12,-1.6%
